Mcl1 Bid PPI – disrupts binding of human Mcl-1 to Bid peptide; AID 1021; actives 0.97% (n = 220,000); inhibition, % at 21.7 µM; TR-FRET Mcl-1/Bid-Dy647 peptide binding, 1536-well;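 active = compounds that cut the binding signal by more than half at the single screening dose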;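 note: His-tagged Mcl-1 with europium anti-His antibody binding Bid BH3 peptide; 0% = Mcl-1 plus peptide wells and 100% = peptide-only wells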
Target sequence (Q07820 whole entry, looked up): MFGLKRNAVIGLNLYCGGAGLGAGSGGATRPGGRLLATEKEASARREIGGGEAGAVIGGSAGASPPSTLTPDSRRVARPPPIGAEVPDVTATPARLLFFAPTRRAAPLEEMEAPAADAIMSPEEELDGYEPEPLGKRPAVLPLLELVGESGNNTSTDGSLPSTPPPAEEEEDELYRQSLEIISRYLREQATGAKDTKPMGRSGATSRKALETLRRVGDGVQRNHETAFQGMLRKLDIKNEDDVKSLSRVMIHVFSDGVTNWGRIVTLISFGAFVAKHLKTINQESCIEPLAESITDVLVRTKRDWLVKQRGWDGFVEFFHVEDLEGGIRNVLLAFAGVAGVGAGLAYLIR
TLR4-MyD88 BLA – inhibitors of human TLR4-MyD88 binding. O00206+Q99836. HeLa CL3-4 TLR4/MyD88 BLA complementation, FRET ratio. inhibition, % at 8.4 µM. actives 0.18% (n = 200,000); in the data active = inhibition above about 25%;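 note: 0% = vehicle and 100% = reference inhibitor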
TLR9-MyD88 inh – inhibitors of human TLR9-MyD88 binding; inhibition, % at 4.98 µM; actives 0.21% (n = 340,000); CHO BLA complementation TLR9-MyD88, CCF4 FRET ratio; Q9NR96+Q99836; AID 504734;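 active = inhibition above the mean over all tested compounds plus 3 SD, cut at about 21% in these data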;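 note: 0% = DMSO only wells and 100% = clavulanate BLA inhibitor control wells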
NOD2-RIPK2 inh – blocks binding of human NOD2 to RIPK2 | actives 0.38% (n = 360,000) | O43353 | inhibition, % at 4.98 µM | CHO BLA complementation NOD2-RIPK2, CCF4 ratio; in the data active = inhibition above about 21%;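 note: 0% = vehicle only and 100% = reference blocker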
Bim-Mcl-1 – inhibitors of Bim-Mcl-1 interaction, human; AID 1009; actives 0.1% (n = 190,000); inhibition, % at 10 µM; Bead-based flow cytometry, Bim peptide-Mcl-1 binding; Q07820; in the data active = inhibition above about 40%;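 note: 0% = no compound tracer wells and 100% = peptide blocker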
Mcl1-Noxa inh – Mcl-1/Noxa interaction inhibition; AID 1022; Q07820; actives 1.5% (n = 220,000); inhibition, % at 21.7 µM; TR-FRET Mcl-1/Noxa peptide binding, 2 h;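 active = compounds that cut the protein-peptide binding signal by more than 50% relative to plate controls in a single-dose test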;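 note: His-tagged Mcl-1 with rhodamine Noxa BH3 peptide and terbium anti-His antibody; 0% = Mcl-1 plus Noxa peptide wells and 100% = peptide-only wells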
TLR9-MyD88 cf – TLR9-MyD88 interaction inhibition, confirmation. CHO TLR9/MyD88 BLA complementation, CCF4 FRET ratio. actives 51% (n = 680). inhibition, % at 4.98 µM. AID 540250. shares compounds with TLR9-MyD88 inh;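 active = mean inhibition across three repeats above about 21% taken from the earlier screen, limit read from the data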;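 note: blue over green emission ratio reports constitutive TLR9 MyD88 association via BLA complementation; 0% = DMSO vehicle wells and 100% = clavulanate BLA inhibitor wells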
BLA counter – non-selective beta-lactamase inhibitors in TLR9-MyD88 counter-screen. CHO-BLA cells, CCF4 FRET ratio, BLA reporter. shares compounds with TLR9-MyD88 inh. inhibition, % at 4.98 µM. actives 7% (n = 680);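 active = mean inhibition above a 50% cutoff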;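 note: counterscreen of TLR9-MyD88 hits on CMV-driven BLA in CHO-K1 cells; 0% = DMSO alone and 100% = clavulanate blocking BLA; higher means less blue over green ratio so more BLA blockade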
TLR9 CHO cytotox – CHO cell toxicity counter-screen for TLR9-MyD88 inhibitors | actives 39% (n = 680) | shares compounds with TLR9-MyD88 inh | TLR9-MyD88 CHO cells cytotoxicity, luminescence | inhibition, % at 4.98 µM; in the data active = inhibition above about 11%
Starred values were filed as active, the others as inactive; . = no result given. Shown are actives, neighbours in structure and some others; about 1.8% of the full set was active somewhere.

SMILES	Mcl1 Bid PPI	TLR4-MyD88 BLA	TLR9-MyD88 inh	NOD2-RIPK2 inh	Bim-Mcl-1	Mcl1-Noxa inh	TLR9-MyD88 cf	BLA counter	TLR9 CHO cytotox
COC(=O)c1cccc(N2CCCC2=O)c1	-27.2	.	8.2	7.5	.	10.2	.	.	.
O=C1CCCCCC1C1(O)C(=O)Nc2ccccc21 (stereo not drawn)	-4.8	13.1	31.8*	-3.4	0.0	5.0	1.3	-0.1	0.7
CCC(=O)Nc1ccc(C(=O)CSc2nc3ccccc3[nH]2)cc1	1.8	-3.3	-10.9	-3.0	0.0	22.7	.	.	.
O=C(O)CCc1nc(-c2ccccc2)no1	7.7	-6.6	-3.3	-2.1	-1.0	23.7	.	.	.
CCCn1c(C)nc2c(c1=O)c1nc3ccccc3nc1n2CCC1=CCCCC1	6.2	-7.3	7.9	-1.1	0.0	11.5	.	.	.
COc1ccc(OC)c(N(CC(=O)NCC2CCCO2)S(=O)(=O)c2ccccc2)c1 (stereo not drawn)	.	.	1.7	0.8	.	.	.	.	.
COc1cccc(C(=O)NCC(C)(C)SCc2ccc(F)cc2)c1	.	.	6.8	0.2	.	.	.	.	.
COc1ccccc1-n1cc(CN2CCN(CC=C(C)C)C(CCO)C2)cn1 (stereo not drawn)	-35.3	.	1.2	-0.9	.	14.2	.	.	.
CCn1nc(-c2ccccc2)c2nc3ccccc3nc21	-10.2	24.9	25.2*	9.7	-2.0	6.7	35.4*	34.4	4.0
Cc1ccc(S(=O)(=O)Nc2ccccc2C(=O)N2CCCCC2C)c(C)c1NS(C)(=O)=O (stereo not drawn)	.	.	-5.1	-12.4	.	.	.	.	.
CCOC(=O)CNC(=O)CSc1nc(-c2ccc(OC)cc2)ns1	2.9	2.1	22.4*	-1.0	-24.0	8.1	1.4	-2.5	5.2
O=S1(=O)Nc2c(ccc3cccnc23)-c2ccccc21	-149.7	6.9	20.9*	24.9*	-2.0	-25.9	32.6*	16.8	98.7*
CCOC(=O)C1CCN(C(=O)Cn2nc(CC)n3cccc3c2=O)CC1	.	.	-4.5	11.4	.	.	.	.	.
CCN1CCN(Cc2c(O)ccc3c2O/C(=C\c2ccc(C)cc2)C3=O)CC1	-4.6	10.0	21.4*	16.4	0.0	5.7	9.7	13.7	1.1
CSCCC(C(=O)OCC(=O)c1ccc(C)c(C)c1)N1C(=O)c2cc(Cl)c(Cl)cc2C1=O (stereo not drawn)	0.1	-11.4	21.6*	-8.5	0.0	-4.2	-0.9	-2.7	1.9
O=C(COC(=O)COc1ccc2c(c1)CCC2)Nc1ccccc1	.	.	-14.5	-3.5	.	.	.	.	.
Cc1ccc(NC(=O)/C(CN(C)C)=N\O)cc1	-27.5	17.2	23.8*	13.2	-1.0	3.9	5.9	8.2	-0.1
O=C(NCCCl)NNc1c(Cl)cc(Cl)cc1Cl	-3.9	-13.4	22.4*	-0.9	-3.0	0.7	1.6	0.5	2.6
C#CC1(N2CCCCC2)CCCCC1	.	.	1.4	-0.3	.	.	.	.	.
O=c1cc(-c2ccccc2Cl)oc2cc(O)cc(O)c12	-0.2	10.3	8.5	-10.2	0.0	31.4	.	.	.
Cc1ccc(-c2csc(NC(=O)c3ccc(C)o3)n2)cc1	0.0	13.4	-6.2	-0.1	-7.0	11.5	.	.	.
Cc1nnc(Sc2cc(NCCO)c([N+](=O)[O-])c3nonc23)s1	-88.7	2.3	21.0*	10.4	5.0	76.7*	23.4*	2.9	98.4*
COc1ccccc1NS(=O)(=O)c1cccc(NC(=O)C2CC(=O)N(Cc3ccccc3)C2)c1 (stereo not drawn)	88.3*	0.5	24.2*	-10.4	1.0	12.5	-1.7	0.2	1.4
COc1ccc(C(=O)/C=C/c2ccc(O)cc2)c2c1CC(O)C(C)(C)O2 (stereo not drawn)	.	.	22.8*	3.5	.	.	5.8	4.5	4.9
COc1cc(OC)cc(C(=O)NC(C(=O)Nc2ccc3c(c2)OCO3)C(C)C)c1 (stereo not drawn)	.	.	-6.4	-5.4	.	.	.	.	.

High-throughput results from PubChem.
